ChEMBL document CHEMBL3433997, “St. Jude Leishmania screening dataset” (2016)

What follows are compounds tested against Solute carrier family 2, facilitated glucose transporter member 1 (Homo sapiens) (UniProt P11166) (assay: ST_JUDE_LEISH: Cytotoxicity at 2uM final concentration against transgenic Leishmania Mexicana promastigotes LmGLUT1 that are glucose transport deficient and complemented with the human glucose transporter GLUT1. Activity is measured by DNA content using SYBR green in vitro).
Sequence of Solute carrier family 2, facilitated glucose transporter member 1 (Homo sapiens) (P11166 whole entry): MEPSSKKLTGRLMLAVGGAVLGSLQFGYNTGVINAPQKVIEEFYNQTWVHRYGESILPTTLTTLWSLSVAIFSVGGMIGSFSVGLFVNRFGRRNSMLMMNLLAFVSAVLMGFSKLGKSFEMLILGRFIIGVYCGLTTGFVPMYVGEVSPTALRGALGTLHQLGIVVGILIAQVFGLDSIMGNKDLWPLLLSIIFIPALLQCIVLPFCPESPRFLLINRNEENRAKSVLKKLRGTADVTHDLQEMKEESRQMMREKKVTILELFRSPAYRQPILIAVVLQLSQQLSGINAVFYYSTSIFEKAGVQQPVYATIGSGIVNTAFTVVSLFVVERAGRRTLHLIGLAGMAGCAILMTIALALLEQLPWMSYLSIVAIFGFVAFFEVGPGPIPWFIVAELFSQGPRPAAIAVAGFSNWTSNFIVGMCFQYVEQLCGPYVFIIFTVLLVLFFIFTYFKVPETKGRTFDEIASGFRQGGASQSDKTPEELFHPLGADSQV
Format: functional

SMILES | inhibition [%]
C#CC[C@@H](NC(N)=O)C(=O)O | -0.51
Cc1ccc(/C=C/C(=O)NC2CCC(N3CCC(c4ccccc4C)CC3)CC2)cc1F (stereo not given) | 15.1
O=C(/C=C/c1ccc(Cl)c(Cl)c1)NCCCCCCN1CCCN(C(=O)Nc2cccc(Cl)c2)CC1 | -1.03
CCOc1ccc(/C=C/C(=O)Nc2cccc3c2CCN(C)C3)cc1 | 8.24
O=C(O)c1ccc2c(c1)N(C(=O)CNCc1ccc(F)cc1)CC(=O)N2CCCc1ccccc1 | -4.22
CN1CCN(c2ccc(-c3cc(-c4ccncc4)c(-c4ccc(Cl)c(O)c4)o3)cc2)CC1 | -0.86
CC(C)N1CCC(N(Cc2ccc(-c3ccc(C(F)(F)F)cc3)cc2)C(=O)Cn2c(CCc3cccc(F)c3F)cc(=O)c3cn(C)nc32)CC1 | 10.3
Cc1cc(Nc2ccc(Oc3ccc(Cl)cc3)cc2)nc(N)n1 | 3.89
Cc1c[nH]c(CCNC(=O)c2cc(-c3ccc(Cl)cc3)cs2)n1 | 2.64
O=C(Nc1cccc2ccccc12)N1CCc2cc3nccc(N4CCN5CCC[C@H]5C4)c3cc21 | 5.08
CS(=O)(=O)c1ccc(-n2nc(C(F)(F)F)cc2-c2ccc(C=NOCC(=O)O)o2)cc1 | 1.5
CCc1c(CCNCCCCCCNCCc2ccc([N+](=O)[O-])cc2)ccc(OC)c1OC | 12.1
CCc1cc(N2CCN(c3ccccc3F)CC2)nc(SCc2ccc(C(=O)NC3CC3)o2)n1 | 2.82
Cc1cc(NCc2ccc(F)cc2)nc2cc(O)ccc12 | 2.81
COc1ccc(CCN(C)CCOc2ccc(NC(=O)COc3ccc4sc5ccccc5c(=O)c4c3)cc2)cc1OC | 3.46
O=C(NC1CCCCC1)N(Cc1cccc(-c2ccc(CNCc3ccc4c(c3)OCO4)cc2)c1)C1CCN(Cc2ccccc2)CC1 | 8.67
O=C(Nc1cccc(-c2nc3ccccc3[nH]2)c1)c1cccc(NC(=O)c2ccco2)c1 | 2.33
CCN1C(=O)C(CC(=O)Nc2cccc(Cl)c2)N(Cc2ccc(OC)c(OC)c2)C1=S (stereo not given) | 0.59
CCc1ccc(OCc2ccccc2C(=O)Nc2ccc3nc(C)cc(N)c3c2)cc1 | 2.1
CC(=O)c1c(C)[nH]c(C(=O)Nc2ccc(-c3nc4ccc(C)cc4s3)cc2)c1C | -0.62

SMILES | inhibition [%]
N#Cc1ccc(CN2CCC(Oc3ccc(NC(=O)c4cccs4)cc3)C2)cc1 (stereo not given) | 2.68
Cc1nc(-c2ccc(-c3ccc(NC(=O)c4coc5ccc(N6CC(C)NC(C)C6)cc45)cc3)c(C)c2)no1 (stereo not given) | 3.42
O=C(CC(=O)Nc1cc(Cl)cc(Cl)c1)Nc1cc(Cl)cc(Cl)c1 | -1.77
Nc1nc(N)c2c(Cl)c(N(Cc3ccccc3)Cc3ccccc3)ccc2n1 | 23.6
CCC(C)c1ccc(NC(=O)c2ccc(S(=O)(=O)Nc3ccc(OC)c(N4CCN(CC5CC5)CC4)c3)cc2)cc1 (stereo not given) | 1.59
CC(=O)Nc1nc(N)c2c(ccc3c2ccn3CC(C)C)n1 | -2.54
Cc1cc(NC2CCN(Cc3ccccc3)CC2)nc(NCCCCc2ccccc2)n1 | 23.4
CC(C)CCNc1nc(NCCc2ccccc2)c2cc(O)ccc2n1 | 7.05
O=C(Nc1cccc(OCCN2CCCC2)c1)Nc1ccc(Cl)c(Cl)c1 | 1.92
CN(Cc1cccc(C#N)c1)C1CCN(c2cc(NC(=O)c3ccc(F)cc3)ccn2)CC1 | 3.29
OC1CCC(Nc2ccc3ncc(-c4ccc5ccccc5c4)n3n2)CC1 (stereo not given) | 1.14
CC(=O)Nc1ccc(-c2nc3ccc(-c4nc5ccc(NC(C)=O)cc5[nH]4)cc3[nH]2)cc1 | 5.99
Cc1ccc(-c2cccc3c(NC(=O)Nc4ccc5nccc(N6CCN(C)CC6)c5c4)cccc23)cn1 | 0.51
CCOCCCn1c(=N)c(C(=O)NCc2ccc(OC)cc2)cc2c(=O)n3cccc(C)c3nc21 | 3.85
C/C=C/COc1ccc(-c2c(C)[nH]c(C)c(Cl)c2=O)cc1 | 4.66
Oc1ccc(CNCC2CCN(CC3CCCCC3)CC2)cc1 | 5.22
Cn1c(/C=C/C(=O)NC2CCC(CCN3CCc4ccc(C#N)cc4CC3)CC2)cc2ccccc21 (stereo not given) | 2.51
CCn1c(-c2nonc2N)nc2c(-c3cccc(NC(=O)Nc4cccc(OC)c4)c3)ncc(OCCCN)c21 | 0.06
CCCOc1ccc(CCNCCCCNCCc2ccc(OCCC)c3ccccc23)c2ccccc12 | 101
CN1CCN(CCCCCNc2c3ccccc3nc3ccccc23)CC1 | 28

Each compound was assayed against Hexose transporter 1 (Plasmodium falciparum) (UniProt O97467) (assay: ST_JUDE_LEISH: Cytotoxicity at 2uM final concentration against transgenic Leishmania Mexicana promastigotes LmPfHT that are glucose transport deficient and complemented with the Plasmodium falciparum hexose transporter. Activity is measured by DNA content using SYBR green in vitro).
Format: functional

SMILES | inhibition [%]
C#CC[C@@H](NC(N)=O)C(=O)O | 1
Cc1ccc(/C=C/C(=O)NC2CCC(N3CCC(c4ccccc4C)CC3)CC2)cc1F (stereo not given) | 17.5
O=C(/C=C/c1ccc(Cl)c(Cl)c1)NCCCCCCN1CCCN(C(=O)Nc2cccc(Cl)c2)CC1 | 0.08
CCOc1ccc(/C=C/C(=O)Nc2cccc3c2CCN(C)C3)cc1 | 7.2
O=C(O)c1ccc2c(c1)N(C(=O)CNCc1ccc(F)cc1)CC(=O)N2CCCc1ccccc1 | -1.82
CN1CCN(c2ccc(-c3cc(-c4ccncc4)c(-c4ccc(Cl)c(O)c4)o3)cc2)CC1 | 0
CC(C)N1CCC(N(Cc2ccc(-c3ccc(C(F)(F)F)cc3)cc2)C(=O)Cn2c(CCc3cccc(F)c3F)cc(=O)c3cn(C)nc32)CC1 | 8.4
Cc1cc(Nc2ccc(Oc3ccc(Cl)cc3)cc2)nc(N)n1 | 5.01
Cc1c[nH]c(CCNC(=O)c2cc(-c3ccc(Cl)cc3)cs2)n1 | 0.26
O=C(Nc1cccc2ccccc12)N1CCc2cc3nccc(N4CCN5CCC[C@H]5C4)c3cc21 | 2.82
CS(=O)(=O)c1ccc(-n2nc(C(F)(F)F)cc2-c2ccc(C=NOCC(=O)O)o2)cc1 | 2.45
CCc1c(CCNCCCCCCNCCc2ccc([N+](=O)[O-])cc2)ccc(OC)c1OC | 10.1
CCc1cc(N2CCN(c3ccccc3F)CC2)nc(SCc2ccc(C(=O)NC3CC3)o2)n1 | 1.67
Cc1cc(NCc2ccc(F)cc2)nc2cc(O)ccc12 | 3.64
COc1ccc(CCN(C)CCOc2ccc(NC(=O)COc3ccc4sc5ccccc5c(=O)c4c3)cc2)cc1OC | 4.33
O=C(NC1CCCCC1)N(Cc1cccc(-c2ccc(CNCc3ccc4c(c3)OCO4)cc2)c1)C1CCN(Cc2ccccc2)CC1 | 5.99
O=C(Nc1cccc(-c2nc3ccccc3[nH]2)c1)c1cccc(NC(=O)c2ccco2)c1 | 2.09
CCN1C(=O)C(CC(=O)Nc2cccc(Cl)c2)N(Cc2ccc(OC)c(OC)c2)C1=S (stereo not given) | 4.35
CCc1ccc(OCc2ccccc2C(=O)Nc2ccc3nc(C)cc(N)c3c2)cc1 | 2.87
CC(=O)c1c(C)[nH]c(C(=O)Nc2ccc(-c3nc4ccc(C)cc4s3)cc2)c1C | -4.21

SMILES | inhibition [%]
N#Cc1ccc(CN2CCC(Oc3ccc(NC(=O)c4cccs4)cc3)C2)cc1 (stereo not given) | -0.99
Cc1nc(-c2ccc(-c3ccc(NC(=O)c4coc5ccc(N6CC(C)NC(C)C6)cc45)cc3)c(C)c2)no1 (stereo not given) | 5.16
O=C(CC(=O)Nc1cc(Cl)cc(Cl)c1)Nc1cc(Cl)cc(Cl)c1 | -3.47
Nc1nc(N)c2c(Cl)c(N(Cc3ccccc3)Cc3ccccc3)ccc2n1 | 23.5
CCC(C)c1ccc(NC(=O)c2ccc(S(=O)(=O)Nc3ccc(OC)c(N4CCN(CC5CC5)CC4)c3)cc2)cc1 (stereo not given) | -0.83
CC(=O)Nc1nc(N)c2c(ccc3c2ccn3CC(C)C)n1 | -0.46
Cc1cc(NC2CCN(Cc3ccccc3)CC2)nc(NCCCCc2ccccc2)n1 | 17.5
CC(C)CCNc1nc(NCCc2ccccc2)c2cc(O)ccc2n1 | 3.99
O=C(Nc1cccc(OCCN2CCCC2)c1)Nc1ccc(Cl)c(Cl)c1 | 2.15
CN(Cc1cccc(C#N)c1)C1CCN(c2cc(NC(=O)c3ccc(F)cc3)ccn2)CC1 | 2.12
OC1CCC(Nc2ccc3ncc(-c4ccc5ccccc5c4)n3n2)CC1 (stereo not given) | 3.23
CC(=O)Nc1ccc(-c2nc3ccc(-c4nc5ccc(NC(C)=O)cc5[nH]4)cc3[nH]2)cc1 | 3.79
Cc1ccc(-c2cccc3c(NC(=O)Nc4ccc5nccc(N6CCN(C)CC6)c5c4)cccc23)cn1 | 0.17
CCOCCCn1c(=N)c(C(=O)NCc2ccc(OC)cc2)cc2c(=O)n3cccc(C)c3nc21 | 5.36
C/C=C/COc1ccc(-c2c(C)[nH]c(C)c(Cl)c2=O)cc1 | 6.53
Oc1ccc(CNCC2CCN(CC3CCCCC3)CC2)cc1 | 0.53
Cn1c(/C=C/C(=O)NC2CCC(CCN3CCc4ccc(C#N)cc4CC3)CC2)cc2ccccc21 (stereo not given) | 4.9
CCn1c(-c2nonc2N)nc2c(-c3cccc(NC(=O)Nc4cccc(OC)c4)c3)ncc(OCCCN)c21 | 2.8
CCCOc1ccc(CCNCCCCNCCc2ccc(OCCC)c3ccccc23)c2ccccc12 | 99.1
CN1CCN(CCCCCNc2c3ccccc3nc3ccccc23)CC1 | 21.1
